These results are taken from the supplement of paper PMC13380429.

Assay [1] relates to Vero E6 infected with SARS-CoV-2. In words: morphology score (similarity to uninfected cells); higher = more like uninfected cells. The settings on record: 24 h.
Assay [2] shares this test system. The assay is described as follows: SARS-CoV-2 infection rate relative to infected DMSO; higher = more infection, active = 60 or less. To be noted: 24 h.

With `C=CCNc1nc(NCC=C)nc(N2CCN(C(c3ccc(F)cc3)c3ccc(F)cc3)CC2)n1` [almitrine] (10 µM), the morphology score in assay [1] came to 0.136. In addition, in assay [2], the SARS-CoV-2 infection rate was 101% (inactive).

In turn, `CCN1C[C@H](C)n2c(c(O)c3c(=O)n(Cc4ccc(F)c(Cl)c4)nc(C(=O)NC)c32)C1=O` (10 µM) registered a morphology score in assay [1] of 0.0188. Further, the SARS-CoV-2 infection rate in assay [2] was 97.5% (inactive).

`CN(C)CCN(Cc1ccccc1)c1ccccn1` [tripelennamine] (10 µM) displayed a morphology score in assay [1] of -0.0386. In addition, the SARS-CoV-2 infection rate in assay [2] is 110% (inactive).

Consider `CCc1cc2c(c(CC)n1)CCC(=O)N2Cc1ccc(-c2ccccc2-c2nnn[nH]2)cc1` (10 µM), for which, in assay [1], the morphology score was determined as 0.264. Also, the SARS-CoV-2 infection rate in assay [2] is 98.5% (inactive).

`Nc1nccc(-c2ccc3noc(-c4ccc(Cl)cc4)c3c2)n1` [PIM-1-Inhibitor-2] (10 µM) gave a morphology score in assay [1] of -0.089. For the same molecule, the SARS-CoV-2 infection rate in assay [2] is 111% (inactive).

As to `O=C(CO)[C@@H](O)[C@@H](O)[C@H](O)CO` [tagatose] (10 µM), the morphology score in assay [1] is -0.0178. Moreover, the SARS-CoV-2 infection rate in assay [2] was 108% (inactive).

With `CN1CCC2=C(C1)C(c1ccccc1)c1ccccc12` (stereo unspecified) [phenindamine] (10 µM), in assay [1], the morphology score was -0.171. Further, the SARS-CoV-2 infection rate in assay [2] is 112% (inactive).

As to `C[C@H](N/C(=N/C#N)Nc1cccc2ncccc12)c1ccccc1` (10 µM), the morphology score in assay [1] was 0.0952. Also, in assay [2], the SARS-CoV-2 infection rate is 98.5% (inactive).

In assay [1], `COc1cn(-c2ccc(-n3cccn3)cc2F)nc(-c2ccnn2-c2ccccc2)c1=O` (10 µM) yielded a morphology score of 0.0337. The SARS-CoV-2 infection rate in assay [2] was 112% (inactive).

Regarding `Fc1ccc(CN2CCC(Nc3ccc(C(F)(F)F)nn3)CC2)cc1F` (10 µM), the morphology score in assay [1] is -0.198. Moreover, the SARS-CoV-2 infection rate in assay [2] is 110% (inactive).

In assay [1], `O=[N+]([O-])c1ccc2c(c1)S(=O)(=O)C=C2` [stattic] (0.833333 µM) came in with a morphology score of 0.148. In addition, the SARS-CoV-2 infection rate in assay [2] was 100% (inactive).

In assay [1], `CN1CC[C@H](c2c(O)cc(O)c3c(=O)cc(-c4ccccc4Cl)oc23)[C@H](O)C1` [alvocidib] (10 µM) registered a morphology score of -0.17. For the same molecule, in assay [2], the SARS-CoV-2 infection rate is 108% (inactive).

The molecule `CC1(C)CC(=O)c2c(C(F)(F)F)nn(-c3ccc(C(N)=O)c(N[C@H]4CC[C@H](OC(=O)CN)CC4)c3)c2C1` (10 µM) had a morphology score in assay [1] of 0.127. Also, the SARS-CoV-2 infection rate in assay [2] was 108% (inactive).

For `Ic1cncc(OC[C@@H]2CCN2)c1` (10 µM), in assay [1], the morphology score amounted to 0.114. Also, in assay [2], the SARS-CoV-2 infection rate is 101% (inactive).

Turning to `CCN(CC)C(=O)N[C@H]1C[C@@H]2c3cccc4[nH]cc(c34)C[C@H]2N(C)C1` [terguride] (10 µM), the morphology score in assay [1] is -0.00522. The SARS-CoV-2 infection rate in assay [2] is 110% (inactive).

The molecule `Cc1ccc(C(=O)Nc2ccc(Oc3cc4cnn(C)c4cc3-c3cn[nH]c3)c(F)c2)c(=O)n1-c1ccc(F)cc1` (0.833333 µM) registered a morphology score in assay [1] of 0.172. In assay [2], the SARS-CoV-2 infection rate is 106% (inactive).

The molecule `OC(CCN1CCCCC1)(c1ccccc1)C1CCCCC1` (stereo unspecified) [trihexyphenidyl] (10 µM) had a morphology score in assay [1] of 0.167. For the same molecule, the SARS-CoV-2 infection rate in assay [2] is 92% (inactive).

Turning to `Oc1c(Br)cc(Br)c2cccnc12` [broxyquinoline] (10 µM), the morphology score in assay [1] was found to be 0.015. The SARS-CoV-2 infection rate in assay [2] was 104% (inactive).

The molecule `O=S(=O)(c1cccc2cnccc12)N1CCCNCC1` [fasudil] (10 µM) yielded a morphology score in assay [1] of 0.474. The SARS-CoV-2 infection rate in assay [2] was 100% (inactive).

In assay [1], `CCC[S+]([O-])c1ccc2[nH]c(NC(=O)OC)nc2c1` (stereo unspecified) [albendazole-oxide] (10 µM) registered a morphology score of 0.034. Further, the SARS-CoV-2 infection rate in assay [2] is 110% (inactive).

`COc1ccc(-c2cc(=O)c3c(O)cc(O)cc3o2)cc1O` [diosmetin] (10 µM) displayed a morphology score in assay [1] of 0.205. Besides, the SARS-CoV-2 infection rate in assay [2] was 106% (inactive).

`CN(C)c1ccc2nc3ccc(=[N+](C)C)cc-3sc2c1` [methylene-blue] (0.833333 µM): the morphology score in assay [1] was 0.152. In addition, in assay [2], the SARS-CoV-2 infection rate is 104% (inactive).

The molecule `O=c1c(O)c(-c2cc(O)c(O)c(O)c2)oc2cc(O)cc(O)c12` [myricetin] (10 µM) had a morphology score in assay [1] of 0.195. Moreover, the SARS-CoV-2 infection rate in assay [2] was 110% (inactive).

Consider `CCOC(=O)Nc1cc(-c2ccc(C)c(NS(C)(=O)=O)c2)nn2c(C)nnc12` [bromosporine] (10 µM), for which the morphology score in assay [1] was -0.021. In assay [2], the SARS-CoV-2 infection rate is 111% (inactive).

In the case of `CC1(C)CCC[C@]2(C)[C@H]3CC(=O)O[C@]3(C)CC[C@@H]12` [Sclareolide (Norambreinolide)] (10 µM), the morphology score in assay [1] came out at 0.184. For the same molecule, in assay [2], the SARS-CoV-2 infection rate is 106% (inactive).

For the molecule `O=C(O)[C@H](CC(=O)N1C[C@H]2CCCC[C@H]2C1)Cc1ccccc1` [mitiglinide] (10 µM), the morphology score in assay [1] turned out to be 0.0871. For the same molecule, the SARS-CoV-2 infection rate in assay [2] is 108% (inactive).

For `CN1CCC(COc2cnc(-c3cccc(Cn4nc(-c5cccc(C#N)c5)ccc4=O)c3)nc2)CC1` (10 µM), the morphology score in assay [1] is 0.207. For the same molecule, the SARS-CoV-2 infection rate in assay [2] is 100% (inactive).

For the molecule `C[S+](C)CC[C@H](N)C(=O)O` [cabagin] (10 µM), the morphology score in assay [1] worked out at 0.00749. In assay [2], the SARS-CoV-2 infection rate was 109% (inactive).

`O=[N+]([O-])O[C@@H]1CO[C@H]2[C@@H]1OC[C@@H]2O` [isosorbide-mononitrate] (10 µM) came in with a morphology score in assay [1] of -0.103. Further, the SARS-CoV-2 infection rate in assay [2] was 110% (inactive).

Take `O=[N+]([O-])c1cncn1CCN1CCOCC1` [nimorazole] (10 µM): the morphology score in assay [1] amounted to 0.0962. Also, the SARS-CoV-2 infection rate in assay [2] is 91.5% (inactive).

In the case of `COc1ccc(CCN(C)CCc2ccc(OC)c(OC)c2)cc1OC` (10 µM), the morphology score in assay [1] stood at 0.0297. Further, the SARS-CoV-2 infection rate in assay [2] is 103% (inactive).

`CC12CC3CC(C)(C1)CC(N)(C3)C2` [memantine] (10 µM) yielded a morphology score in assay [1] of 0.0122. Also, the SARS-CoV-2 infection rate in assay [2] was 110% (inactive).

In assay [1], `COc1cc(/C=C2\CCC/C(=C\c3ccc(O)c(OC)c3)C2=O)ccc1O` [cyclovalone] (10 µM) showed a morphology score of 0.0684. Further, the SARS-CoV-2 infection rate in assay [2] is 93% (inactive).
